DRD3 agonist: agonists of human D3 dopamine receptor; max activation, %; P35462; 0.58% of 410,000 active; D3R DiscoveRx beta-arrestin cells, luminescence, 90 min; in the data active means max activation above about 30%; further: 0% is about no effect
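Agonist-mode cell screen: cells plated at 1500/well and incubated overnight at 37 °C, then exposed to library compounds for 90 min at 37 °C. Detection reagent was added for 30–60 min at room temperature, and luminescence was read.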
D1 potentiator: human D1 dopamine receptor positive modulation; P21728; HEK293 TREx D1 cells, calcium flux, dopamine EC20 potentiation; potentiation, % at 10 µM; 0.036% of 360,000 active; in the data active means potentiation above about 30%; further: 0% is about no effect
Target sequence (P21728 whole entry, looked up): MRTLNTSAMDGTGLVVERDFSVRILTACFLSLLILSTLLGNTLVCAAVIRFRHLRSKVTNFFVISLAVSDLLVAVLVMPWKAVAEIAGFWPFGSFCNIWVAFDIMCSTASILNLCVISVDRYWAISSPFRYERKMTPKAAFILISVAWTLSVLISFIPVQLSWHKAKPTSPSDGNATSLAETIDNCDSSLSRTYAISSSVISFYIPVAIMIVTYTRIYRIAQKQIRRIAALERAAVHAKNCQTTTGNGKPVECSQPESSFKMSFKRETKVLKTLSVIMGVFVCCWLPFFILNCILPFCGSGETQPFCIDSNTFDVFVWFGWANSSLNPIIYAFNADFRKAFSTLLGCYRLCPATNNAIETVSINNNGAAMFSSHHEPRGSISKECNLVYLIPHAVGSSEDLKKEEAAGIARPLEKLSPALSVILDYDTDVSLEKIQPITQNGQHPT
D1 antagonist: blocks dopamine activation of the human D1 receptor | P21728 | HEK293 TREx D1 cells, calcium flux, dopamine EC80; stronger effect = lower value | activity change, negative = inhibition, % at 10 µM | 3.2% of 360,000 active | AID 504652; in the data active means activity change below about -30%; further: on the % scale 0 is the no-effect control and ±100 the full control effect
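Compound effects on dopamine-evoked calcium signalling were measured in tetracycline-induced HEK293 Trex D1 cells. Dopamine at EC80 followed a 180 s compound pre-read, and fluorescence was tracked kinetically for 180 s more.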
ERG-DNA inh: inhibitors of human ERG Ets domain-DNA interaction; P11308; fluorescence polarization, His-ERG Ets domain / labelled DNA; Potency, µM (highest dose often 76.9 µM), for inactives: at the highest dose FP activity, negative = inhibition, actives largely listed as inhibitors; 0.028% of 370,000 active; AID 624246; active means well fitted inhibition curve with a large enough effect in the polarisation, with a control signal flat; inconclusive means small, poorly fitted or top-dose-only effect, or effect the other way, or a change in a side signal; inactive means no such curve, though single readings can be large or run the other way; the % refers to the polarisation;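 further: polarization taken with two DNA probes labelled with fluorescein and Texas red; potency means the concentration at half of the fitted maximal effect; % of control where 0% means no effect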
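His-tagged ERG Ets domain (1 uM in the protein solution; 300mM KCl, 50mM Tris-HCl, 1mM EDTA, 1mM DTT, pH 7.5) received compound, then a probe mix of 5 nM fluorescein-DNA and 100nM Texas-615-DNA. Fluorescence polarization was read for both dyes.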
D3 antag: D3 dopamine receptor (human) antagonism | P35462 | AID 652054 | max response, negative = inhibition, % | 2.5% of 360,000 active | D3R cells, DiscoveRx beta-arrestin luminescence, antagonist mode; stronger effect = lower value; in the data active means max response below about -50%; inconclusive means no clear call, values can overlap the other calls; further: on the % scale 0 is the no-effect control and ±100 the full control effect
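Cells expressing the human receptor were seeded at 1500 cells/well, incubated overnight at 37 degrees C in 5% CO2, then exposed to library compounds with dopamine controls for 90 minutes at 37 degrees C before luminescent detection.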
D1 agonist: activates the human D1 dopamine receptor | P21728 | HEK293 T-REx D1 cells, calcium flux, agonist mode | activation, % at 2 µM | 1% of 360,000 active | AID 504660; in the data active means activation above about 30%; further: 0% is about no effect
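Tetracycline-induced HEK293 TREx D1 cells, force-coupled to calcium signalling, were dye-loaded with a no-wash calcium kit. Compound was pin-added after a 10 s baseline. Fluorescence was read kinetically at 1 cycle/s for 180 s, with calcium rises flagged as agonism.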
* = called active by the depositor; ! = not confirmed by another sample. In the library only some 6.1% were active in any assay of this set; here they are far more common.

How did CCCCCCn1c(CN2CCN(Cc3ccccc3)CC2)nc2c1c(=O)n(C)c(=O)n2C do in these assays?
DRD3 agonist: -0.8; D1 potentiator: 0.2; D1 antagonist: 16.3; ERG-DNA inh: -2.9%; D3 antag: -51.9*; D1 agonist: -0.6

How did COc1ccc(OC)c2[nH]c(=O)c(CCNS(=O)(=O)c3ccc(C)cc3)cc12 do in these assays?
DRD3 agonist: -0.6; D1 potentiator: 3.5; D1 antagonist: -0.6; ERG-DNA inh: 9.9%; D3 antag: -5.8; D1 agonist: 2.5

How did Cc1ccc(C=Nc2cccnc2N)cc1 do in these assays?
DRD3 agonist: 0.5; D1 potentiator: 12.9; D1 antagonist: 7.0; ERG-DNA inh: inconclusive; D3 antag: 9.7; D1 agonist: 89.9*

How did Cc1ccc(S(=O)(=O)N2CCCCC2CCNC(=O)C(=O)Nc2ccccc2F)cc1 (stereo not given) do in these assays?
DRD3 agonist: -4.1; D1 potentiator: -6.1; D1 antagonist: -4.3; ERG-DNA inh: -1.1%; D3 antag: 1.6; D1 agonist: 2.3

How did COc1ccc(-c2nnn(CC(=O)c3ccccc3)n2)cc1OC do in these assays?
DRD3 agonist: 4.1; D1 potentiator: 6.7; D1 antagonist: -2.6; D3 antag: 17.0; D1 agonist: 5.9

What do the screens show for `O=S(=O)(NCCNc1ncc(C(F)(F)F)cc1Cl)C(F)(F)F`?
DRD3 agonist: 10.0; D1 potentiator: -8.8; D1 antagonist: 7.5; ERG-DNA inh: -2.2%; D3 antag: 16.0; D1 agonist: 24.3

What do the screens show for `O=C(c1cccc(S(=O)(=O)Nc2ccc(F)cc2)c1)N1CCOCC1`?
DRD3 agonist: -1.2; D1 potentiator: -5.6; D1 antagonist: 0.1; ERG-DNA inh: -4.6%; D3 antag: -5.3; D1 agonist: 0.1

What do the screens show for `Clc1ccc(N2CCN(Cc3c[nH]c4ncccc34)CC2)cc1`?
ERG-DNA inh: -4.5%; D3 antag: -77.6*

Results for CCCOc1ccc(-c2nc(N3CCN(C)CC3)c3ccccc3n2)cc1 ?
DRD3 agonist: -9.9; D1 potentiator: -11.7; D1 antagonist: -3.6; ERG-DNA inh: -4.8%; D3 antag: -58.8*; D1 agonist: 4.6

Results for C/C(CC1CC(COCC(C)C)OC1=O)=N\Nc1nc(-c2ccccc2)cs1 (stereo not given) ?
DRD3 agonist: -4.7; D1 potentiator: -6.5; D1 antagonist: -23.8; ERG-DNA inh: -4.7%; D3 antag: 2.6; D1 agonist: -0.2

What do the screens show for `COC(=O)C1=C(C)NC(C)=C(C(=O)OC)C1c1ccc(NC(C)=O)cc1`?
DRD3 agonist: 0.0; D1 potentiator: -1.9; D1 antagonist: 1.8; D3 antag: 3.7; D1 agonist: 2.8

How did Cc1c(OCC(=O)N2CCC(C(N)=O)CC2)ccc2c3c(c(=O)oc12)CCCC3 do in these assays?
DRD3 agonist: 0.3; D1 potentiator: -0.5; D1 antagonist: 1.8; ERG-DNA inh: -1.2%; D3 antag: 2.3; D1 agonist: 0.4

How did COc1ccccc1NC(=O)c1c([N+](=O)[O-])cnn1C do in these assays?
DRD3 agonist: -0.1; D1 potentiator: 1.4; D1 antagonist: -8.8; ERG-DNA inh: 1.4%; D3 antag: -5.7; D1 agonist: 1.4

What do the screens show for `Cc1nnc(NC(=O)CSc2ncnc3c2cnn3-c2ccccc2C)s1`?
DRD3 agonist: 6.5; D1 potentiator: -3.5; D1 antagonist: -5.1; D3 antag: -62.7*; D1 agonist: 2.7

How did O=C(O)c1cccc2c1C(=O)c1cc([N+](=O)[O-])cc([N+](=O)[O-])c1-2 do in these assays?
DRD3 agonist: -2.5; D3 antag: 0.7

Results for COC(=O)Nc1ccc(S(=O)(=O)N2CCCc3ccccc32)cc1 ?
DRD3 agonist: -9.8; D1 potentiator: -1.9; D1 antagonist: -38.4*; ERG-DNA inh: -12.3%; D3 antag: -16.4; D1 agonist: 5.0

How did CCCCC(=O)Nc1cccc(-c2cn3ccccc3n2)c1 do in these assays?
DRD3 agonist: 1.8; D1 potentiator: 0.5; D1 antagonist: 5.9; D3 antag: 5.3; D1 agonist: -0.2

Results for C[C@@H]1CN([C@H](C)CO)C(=O)c2cc(NC(=O)Nc3ccc4c(c3)OCO4)ccc2O[C@H]1CN(C)Cc1ccncc1 ?
DRD3 agonist: 31.7*; ERG-DNA inh: 7.3%; D3 antag: 4.3

What do the screens show for `COc1ccc(OC)c(S(=O)(=O)N2CCN(C(=O)NC3CCCCC3)CC2)c1`?
DRD3 agonist: -26.8; D1 potentiator: 1.9; D1 antagonist: -11.5; ERG-DNA inh: 6.4%; D3 antag: -2.1; D1 agonist: 1.8

Results for Cc1ccccc1NC(=O)c1cccc(N2C(=O)C3C4CCC(C4)C3C2=O)c1 (stereo not given) ?
DRD3 agonist: -20.1; D1 potentiator: -3.4; D1 antagonist: -21.2; ERG-DNA inh: 2.3%; D3 antag: 13.0; D1 agonist: 2.7

What do the screens show for `CN1CCN(CCCN2c3ccccc3Sc3ccc(C(F)(F)F)cc32)CC1`?
DRD3 agonist: -14.0; D1 potentiator: -4.0; D1 antagonist: -80.5*; ERG-DNA inh: -8.1%; D3 antag: -104.4*!; D1 agonist: 26.9

What do the screens show for `N=c1c2c(-c3ccccc3)c(-c3ccccc3)n(Cc3ccco3)c2ncn1Cc1ccccc1`?
DRD3 agonist: -0.1; D1 potentiator: -1.2; D1 antagonist: 7.9; ERG-DNA inh: 0.2%; D3 antag: -18.7; D1 agonist: 35.3*

Results for CC12CCC(=O)N1C(C(=O)N1CCN(c3ccccc3)CC1)CS2 (stereo not given) ?
DRD3 agonist: 5.7; D1 potentiator: -0.9; D1 antagonist: -16.2; ERG-DNA inh: 9.8%; D3 antag: 0.8; D1 agonist: 3.2

How did O=C(N/N=C/c1cc([N+](=O)[O-])ccc1O)C(O)(c1ccccc1)c1ccccc1 do in these assays?
DRD3 agonist: -22.7; D1 potentiator: -3.1; D1 antagonist: -4.6; ERG-DNA inh: 1.8%; D3 antag: -55.5*; D1 agonist: 2.3

Results for CC1CC(=O)N(c2ccc(NCCc3ccc(O)cc3)c([N+](=O)[O-])c2)C1=O (stereo not given) ?
DRD3 agonist: -3.5; D1 potentiator: -3.4; D1 antagonist: -19.3; ERG-DNA inh: -3.5%; D3 antag: -20.9; D1 agonist: 7.1

What do the screens show for `COc1ccc(C)cc1NC(=O)NCc1ccco1`?
DRD3 agonist: -4.1; D1 potentiator: -4.3; ERG-DNA inh: -4.4%; D3 antag: 0.9; D1 agonist: -2.2

Results for S=C(Nc1ccc(Nc2ccccc2)cc1)Nc1ccccn1 ?
DRD3 agonist: -16.0; D1 potentiator: -13.4; D1 antagonist: -15.8; ERG-DNA inh: 1.0%; D3 antag: -67.0*; D1 agonist: 3.4

Screening data deposited in PubChem by National Center for Advancing Translational Sciences (NCATS).
